Several values for one entry are separate records, joined by “and”; a condition that tells them apart may be missing. Equal values may be shown once. For part of these data: Measured potencies and affinities stand elsewhere. The source holds several records for some structures; these can differ, active in one and inactive in another. Activity calls are given as the source filed them. Unless noted, how the calls were made is not given here.

A short description of assay [1]: antimalarial activity against Dd2 strain (AID 2302;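 active means growth inhibition above 50% at the single 2 µM test dose, taken to imply half-maximal potency below 2 µM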;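 further: 0% = DMSO untreated growth and 100% = chloroquine plus artemisinin killed control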). As to conditions: P. falciparum Dd2 in RBCs, LDH growth readout, 72 h; at 2 µM; stronger effect = higher value.
Assay [2] is described as follows: human hepatoma cell viability loss – ATP luminescence, cytotoxicity control for P. falciparum antimalarial project, primary screen (AID 2303;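 active means inhibition above 50%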;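 further: 0% = DMSO wells and 100% = digitonin-killed cells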). The note with it: HepG2 viability, 24-48 h, at 10 µM, stronger effect = higher value.
The target in assay [3] is L-lactate dehydrogenase (Plasmodium falciparum (isolate CDC / Honduras)) (UniProt Q27743). Kind of assay: PfLDH activity inhibition – cell lysate, 3D7 strain, counter-screen for P. falciparum growth inhibition project (AID 2304).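 Further: 0% = vehicle and 100% = reference inhibitor.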 The note with it: P. falciparum 3D7 crude extract, LDH APAD/NBT absorbance; at 2 µM; stronger effect = higher value. In general terms: A counterscreen serves to expose hits that act by an unwanted route or on another target.
Chain of L-lactate dehydrogenase (Plasmodium falciparum (isolate CDC / Honduras)) (Q27743 whole entry, looked up): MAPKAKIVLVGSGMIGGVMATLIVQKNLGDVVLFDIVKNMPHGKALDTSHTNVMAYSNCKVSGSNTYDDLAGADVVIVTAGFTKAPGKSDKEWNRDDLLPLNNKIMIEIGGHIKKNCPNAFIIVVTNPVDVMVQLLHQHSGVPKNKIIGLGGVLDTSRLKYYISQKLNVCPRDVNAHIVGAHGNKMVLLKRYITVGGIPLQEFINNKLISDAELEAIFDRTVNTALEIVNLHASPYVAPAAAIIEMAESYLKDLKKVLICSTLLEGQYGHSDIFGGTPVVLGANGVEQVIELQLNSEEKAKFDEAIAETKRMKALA

Assay [4] can be described thus: inhibition of 3D7 malaria parasite growth – strain 3D7 (AID 2306).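 Further: 0% = DMSO wells and 100% = chloroquine plus artemisinin control wells.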 The note with it: P. falciparum 3D7 erythrocytic growth, LDH absorbance, 72 h; at 2 µM; stronger effect = higher value.
Assay [5] deals with Calcium-dependent protein kinase 1 (Plasmodium falciparum (isolate 3D7)) (UniProt P62344). The experiment in a line: PfCDPK1 kinase inhibitors, biochemical, TCAMS library (AID 1159585; cut-off not given, nearly all actives have IC50 up to about 0.98 µM;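 further: inhibitors leave more ATP so luminescence rises with inhibition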). As to conditions: recombinant PfCDPK1, Kinase-Glo ATP depletion luminescence. A general note: Kinase-Glo measures the ATP left after a reaction by luminescence.
Chain of Calcium-dependent protein kinase 1 (Plasmodium falciparum (isolate 3D7)) (P62344 whole entry, looked up): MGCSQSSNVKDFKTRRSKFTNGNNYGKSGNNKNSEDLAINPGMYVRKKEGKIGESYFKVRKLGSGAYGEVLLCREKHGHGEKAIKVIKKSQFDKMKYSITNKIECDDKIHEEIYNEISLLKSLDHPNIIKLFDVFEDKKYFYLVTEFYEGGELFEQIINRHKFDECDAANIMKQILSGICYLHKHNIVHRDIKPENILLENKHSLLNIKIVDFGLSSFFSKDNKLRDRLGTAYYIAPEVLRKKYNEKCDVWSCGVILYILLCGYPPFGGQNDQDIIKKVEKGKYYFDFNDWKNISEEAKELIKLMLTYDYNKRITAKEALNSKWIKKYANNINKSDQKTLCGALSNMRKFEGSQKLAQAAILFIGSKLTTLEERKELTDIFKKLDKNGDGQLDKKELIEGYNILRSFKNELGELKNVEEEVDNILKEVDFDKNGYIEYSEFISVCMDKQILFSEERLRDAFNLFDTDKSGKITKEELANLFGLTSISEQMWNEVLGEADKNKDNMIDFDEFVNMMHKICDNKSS
Assay [6] has as its target Plasmodium falciparum protein kinase 6 (PK6, PF3D7_1337100) (UniProt Q8IDW1). Kind of assay: PfPK6 kinase inhibitors, biochemical, TCAMS library (AID 1159586). The note with it: recombinant PfPK6, Kinase-Glo ATP depletion luminescence.
In assay [7] the target is Protein kinase 7 (PK7), Plasmodium falciparum 3D7 (PF3D7_0213400) (UniProt Q7YTF7). The experiment in a line: inhibition of Plasmodium PK7 catalytic activity – biochemical, TCAMS antimalarial set, Kinase-Glo luminescence (AID 1159587). As to conditions: recombinant PfPK7, Kinase-Glo ATP depletion luminescence.
Chain of Protein kinase 7 (PK7), Plasmodium falciparum 3D7 (PF3D7_0213400) (Q7YTF7 1-343): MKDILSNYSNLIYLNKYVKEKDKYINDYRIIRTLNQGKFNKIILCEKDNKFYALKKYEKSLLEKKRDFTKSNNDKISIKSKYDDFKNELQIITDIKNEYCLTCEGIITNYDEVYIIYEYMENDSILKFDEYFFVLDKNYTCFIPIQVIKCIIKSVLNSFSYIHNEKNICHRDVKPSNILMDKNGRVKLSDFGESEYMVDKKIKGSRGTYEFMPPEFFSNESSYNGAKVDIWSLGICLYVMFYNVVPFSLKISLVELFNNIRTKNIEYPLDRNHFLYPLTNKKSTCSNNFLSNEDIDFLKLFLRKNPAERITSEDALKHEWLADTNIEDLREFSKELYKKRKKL
The target in assay [8] is Calcium-dependent protein kinase 4 (Plasmodium falciparum (isolate 3D7)) (UniProt Q8IBS5). Kind of assay: PfCDPK4 kinase inhibitors, biochemical, TCAMS library (AID 1159588; cut-off not given, nearly all actives have IC50 up to about 0.91 µM). The note with it: recombinant PfCDPK4, Kinase-Glo ATP depletion luminescence.
Chain of Calcium-dependent protein kinase 4 (Plasmodium falciparum (isolate 3D7)) (Q8IBS5 whole entry, looked up): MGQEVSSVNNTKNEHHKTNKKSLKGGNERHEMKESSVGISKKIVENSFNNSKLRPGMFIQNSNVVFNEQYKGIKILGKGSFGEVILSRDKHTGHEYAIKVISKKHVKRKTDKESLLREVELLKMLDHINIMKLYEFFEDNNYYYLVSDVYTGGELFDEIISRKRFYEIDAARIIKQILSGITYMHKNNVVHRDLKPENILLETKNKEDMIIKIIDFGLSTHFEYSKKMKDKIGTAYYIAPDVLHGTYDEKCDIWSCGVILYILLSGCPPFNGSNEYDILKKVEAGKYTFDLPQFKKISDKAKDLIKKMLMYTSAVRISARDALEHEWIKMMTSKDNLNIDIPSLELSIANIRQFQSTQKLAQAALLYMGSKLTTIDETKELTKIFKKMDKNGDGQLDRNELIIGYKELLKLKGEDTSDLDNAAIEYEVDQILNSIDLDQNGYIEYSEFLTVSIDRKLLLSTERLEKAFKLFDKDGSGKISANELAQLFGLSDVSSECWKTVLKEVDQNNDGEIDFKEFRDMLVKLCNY

Chain of Plasmodium falciparum protein kinase 6 (PK6, PF3D7_1337100) (Q8IDW1 1-305): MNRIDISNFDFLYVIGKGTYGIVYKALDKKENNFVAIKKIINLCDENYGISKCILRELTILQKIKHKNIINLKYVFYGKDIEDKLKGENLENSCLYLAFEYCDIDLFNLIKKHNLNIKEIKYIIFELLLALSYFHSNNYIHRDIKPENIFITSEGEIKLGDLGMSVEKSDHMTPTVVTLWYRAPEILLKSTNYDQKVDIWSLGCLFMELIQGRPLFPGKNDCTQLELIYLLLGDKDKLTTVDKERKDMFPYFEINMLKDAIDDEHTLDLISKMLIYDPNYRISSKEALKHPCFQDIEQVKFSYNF

Consider `CN1CCC(NCc2cccc(-c3cccc(-c4nc5ccc(C(F)(F)F)cc5[nH]4)c3)c2)CC1`, for which the growth inhibition in assay [1] and in assay [4] was 101% (active) throughout. The figures for the inhibition in assay [2] and in assay [3] were 35% (inactive) and -1% (inactive), respectively. In addition, the outcome in assay [5], in assay [6], in assay [7] and in assay [8] was inactive.

As for `CCCn1c(Sc2ccc(C#N)c([N+](=O)[O-])c2)nnc1-c1cc(OC)cc(OC)c1`, the growth inhibition is 79% (active) in assay [1] and 98% (active) in assay [4]. For the same compound, the inhibition (usually the relative decrease from the control value, in per cent) in assay [2] is 24% (inactive); in assay [3], 6% (inactive). For the same compound, the outcome in assay [5], in assay [6], in assay [7] and in assay [8] was inactive.

Consider `COc1ccc2nccc([C@@H](O)CN3CCC(NCc4ccc5c(c4)nnn5C(C)C)CC3)c2c1`, for which the growth inhibition in assay [1] is 40% (inactive); in assay [4], 100% (active). The inhibition in assay [2] is 15% (inactive); in assay [3], 0% (inactive). Also, the outcome in assay [5], in assay [6], in assay [7] and in assay [8] was inactive.

As for `CCCC(C)Nc1nc(C)cc(N[C@@H](CC(C)C)C(=O)NCc2ccc(C)cc2)n1` (some centres not stated), the growth inhibition in assay [1] is 51% (active); in assay [4] it was 98% (active). The figures for the inhibition in assay [2] and in assay [3] were 16% (inactive) and -1% (inactive), respectively. Further, the result in assay [5], in assay [6], in assay [7] and in assay [8] was inactive.

For the compound `CCCCCCN1CCCN(Cc2ccc(C(=O)Nc3ccc(CC)cc3)cc2)CC1`, the values for the growth inhibition in assay [1] and in assay [4] were 50% (active) and 97% (active), respectively. The values for the inhibition in assay [2] and in assay [3] were 53% (active) and 2% (inactive), respectively. Also, the outcome in assay [5], in assay [6], in assay [7] and in assay [8] was inactive.

For the compound `Clc1ccc2c(NCCNc3ccnc4cc(Cl)ccc34)ccnc2c1`, the figures for the growth inhibition in assay [1] and in assay [4] were 96% (active) and 101% (active), respectively. For the same compound, the figures for the inhibition in assay [2] and in assay [3] were 6% (inactive) and -6% (inactive), respectively. Also, the result in assay [5], in assay [6], in assay [7] and in assay [8] was inactive.

Take `COc1cccc(NC(=O)c2ccc(NCCCN3CC(C)CC(C)C3)c([N+](=O)[O-])c2)c1` (configuration not stated): the growth inhibition is 68% (active) in assay [1] and 100% (active) in assay [4]. The inhibition was 14% (inactive) in assay [2] and -4% (inactive) in assay [3]. Moreover, the result in assay [5], in assay [6], in assay [7] and in assay [8] was inactive.

On to `c1ccc(Oc2ccc(Nc3ccnc4cc(-c5ccc(CN6CCOCC6)o5)ccc34)cc2)nc1`, for which the growth inhibition was 73% (active) in assay [1] and 92% (active) in assay [4]. In addition, the inhibition in assay [2] was 5% (inactive); in assay [3] it was 0% (inactive). The outcome in assay [5], in assay [6], in assay [7] and in assay [8] was inactive.

`NC1=NC(c2ccccc2)(c2cccc(O)c2)C(=O)N1CCCc1ccccc1` (configuration not stated): the growth inhibition was 38% (inactive) and 93% (active) in assay [1]; 85% (active) and 98% (active) in assay [4]. The inhibition in assay [2] is -2% (inactive); in assay [3], -2% (inactive) and 4% (inactive). In addition, the result in assay [5], in assay [6], in assay [7] and in assay [8] was inactive.

As to `CC(CCc1ccccc1)NCC(O)c1ccc2c(c1)S(=O)(=O)c1ccccc1N2` (configuration not stated), the figures for the growth inhibition in assay [1] and in assay [4] were 4% (inactive) and 95% (active), respectively. Besides, the results for the inhibition in assay [2] and in assay [3] were 17% (inactive) and 0% (inactive), respectively. Moreover, the outcome in assay [5], in assay [6], in assay [7] and in assay [8] was inactive.

`O=C(Nc1cccc(C(F)(F)F)c1)Nc1ccc(Cl)c(Cl)c1`: the growth inhibition in assay [1] and in assay [4] was 100% (active) each time. The figures for the inhibition in assay [2] and in assay [3] were 5% (inactive) and -4% (inactive), respectively. Besides, the outcome in assay [5], in assay [6], in assay [7] and in assay [8] was inactive.

Regarding `c1ccc(CN2CCC(NCc3ccc(-c4ccc(CNC5CCCC5)cc4)cc3)CC2)cc1`, the growth inhibition was 98% (active) in assay [1] and 101% (active) in assay [4]. The values for the inhibition in assay [2] and in assay [3] were 24% (inactive) and -4% (inactive), respectively. In addition, the result in assay [5], in assay [6], in assay [7] and in assay [8] was inactive.

In the case of `Cc1cc(OCc2ccncc2)cc2c1C(=O)CC(C)(C)O2`, the results for the growth inhibition in assay [1] and in assay [4] were 0% (inactive) and 99% (active), respectively. Besides, the inhibition in assay [2] and in assay [3] was -5% (inactive) each time. For the same compound, the result in assay [5], in assay [6], in assay [7] and in assay [8] was inactive.

Consider `CC(C)(C)c1ccc(CN2CCC(NC(=O)c3ccc(-c4ccccc4Cl)s3)CC2)cc1`, for which the growth inhibition in assay [1] is 29% (inactive); in assay [4], 84% (active). Moreover, the figures for the inhibition in assay [2] and in assay [3] were 36% (inactive) and 4% (inactive), respectively. Also, the result in assay [5], in assay [6], in assay [7] and in assay [8] was inactive.

Consider `O=S(=O)(NCCN1CCCC1)c1cccc(-c2ccccc2CNC2Cc3ccccc3C2)c1`, for which the values for the growth inhibition in assay [1] and in assay [4] were 76% (active) and 99% (active), respectively. In addition, the figures for the inhibition in assay [2] and in assay [3] were 35% (inactive) and -3% (inactive), respectively. The result in assay [5], in assay [6], in assay [7] and in assay [8] was inactive.

`CC(C)CNCc1cccc(-c2cccc(CNCCCN3CCN(C)CC3)c2)c1`: the growth inhibition in assay [1] is 7% (inactive); in assay [4] it was 88% (active). In addition, the inhibition is 5% (inactive) in assay [2] and 1% (inactive) in assay [3]. The outcome in assay [5], in assay [6], in assay [7] and in assay [8] was inactive.

For `Oc1ccc(CCNc2nc(NCCCOc3ccccc3-c3ccc(F)cc3)nc(N3CCNCC3)n2)cc1`, the figures for the growth inhibition in assay [1] and in assay [4] were 8% (inactive) and 85% (active), respectively. The inhibition in assay [2] is 30% (inactive); in assay [3] it was -1% (inactive). Besides, the outcome in assay [5], in assay [6], in assay [7] and in assay [8] was inactive.

As to `COc1ccc(-c2cccc(NC(=O)c3cccc(Cl)c3)c2)cc1CN1CCNCC1`, the results for the growth inhibition in assay [1] and in assay [4] were 52% (active) and 101% (active), respectively. Moreover, the inhibition is 29% (inactive) in assay [2] and 9% (inactive) in assay [3]. Moreover, the outcome in assay [5], in assay [6], in assay [7] and in assay [8] was inactive.

As to `CCc1nc2c(N)nc(N)nc2nc1-c1ccc(OC)cc1`, the figures for the growth inhibition in assay [1] and in assay [4] were -3% (inactive) and 86% (active), respectively. Also, the figures for the inhibition in assay [2] and in assay [3] were 44% (inactive) and 2% (inactive), respectively. For the same compound, the outcome in assay [5], in assay [6], in assay [7] and in assay [8] was inactive.

In the case of `Cn1ncc2c3c(CCN4CCC(NCc5cc6c(cn5)OCCO6)CC4)c(Cl)cnc3ccc21`, the values for the growth inhibition in assay [1] and in assay [4] were 34% (inactive) and 95% (active), respectively. Moreover, the inhibition was 1% (inactive) in assay [2] and 0% (inactive) in assay [3]. The outcome in assay [5], in assay [6], in assay [7] and in assay [8] was inactive.

Take `Cc1cccc(C=NNc2cc(C)nc3ccc(F)cc23)n1`: the growth inhibition is 45% (inactive) in assay [1] and 95% (active) in assay [4]. In addition, the inhibition in assay [2] was 1% (inactive); in assay [3], 3% (inactive). Besides, the result in assay [5], in assay [6], in assay [7] and in assay [8] was inactive.

On to `CCCOc1cccc(C(=O)N[C@@H](Cc2ccccc2)[C@H](O)CNCc2cccc(OC)c2)c1`, for which the growth inhibition in assay [1] is 18% (inactive); in assay [4] it was 102% (active). The inhibition is 14% (inactive) in assay [2] and -3% (inactive) in assay [3]. Besides, the outcome in assay [5], in assay [6], in assay [7] and in assay [8] was inactive.

With `CS(=O)(=O)c1ccc(CCNCc2ccc(-c3ccc(CN(C(=O)c4cccc(C#N)c4)C4CCN(Cc5ccccc5)CC4)cc3)nc2)cc1`, the figures for the growth inhibition in assay [1] and in assay [4] were 56% (active) and 96% (active), respectively. Moreover, the inhibition is 20% (inactive) in assay [2] and 1% (inactive) in assay [3]. The result in assay [5], in assay [6], in assay [7] and in assay [8] was inactive.

On to `O=C(/C=C/c1ccc(Cl)c(Cl)c1)NC1CCN(CCCNC(=O)c2cccc(Cl)c2)CC1`, for which the growth inhibition is 28% (inactive) in assay [1] and 100% (active) in assay [4]. Moreover, the inhibition in assay [2] is 36% (inactive); in assay [3], -2% (inactive). Moreover, the result in assay [5], in assay [6], in assay [7] and in assay [8] was inactive.

(Values after PubChem BioAssay.)
